Screening results as filed in PubChem BioAssay.
This is a sample that favours compounds with a hit; in the whole collection about 3.4% have one here.
MITF inh = human MITF inhibition, primary screen | AlphaScreen MITF homodimerization, bead proximity signal | inhibition, % at 2.6 µM | actives 0.91% (n = 650,000); in the data active means inhibition above about 50%;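 further: 0% = vehicle wells with protein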
FBW7 act = activators of human E3 ligase FBW7; AID 1259310; normalized activity (activation), % at 26.1 µM; actives 0.13% (n = 650,000); AlphaScreen FBW7–phospho-cyclin E peptide binding, activator screen; Q969H0; in the data active means normalized activity above about 1.9%;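 further: purified mutant Fbw7 with reduced substrate affinity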
Target sequence (Q969H0 whole entry, looked up): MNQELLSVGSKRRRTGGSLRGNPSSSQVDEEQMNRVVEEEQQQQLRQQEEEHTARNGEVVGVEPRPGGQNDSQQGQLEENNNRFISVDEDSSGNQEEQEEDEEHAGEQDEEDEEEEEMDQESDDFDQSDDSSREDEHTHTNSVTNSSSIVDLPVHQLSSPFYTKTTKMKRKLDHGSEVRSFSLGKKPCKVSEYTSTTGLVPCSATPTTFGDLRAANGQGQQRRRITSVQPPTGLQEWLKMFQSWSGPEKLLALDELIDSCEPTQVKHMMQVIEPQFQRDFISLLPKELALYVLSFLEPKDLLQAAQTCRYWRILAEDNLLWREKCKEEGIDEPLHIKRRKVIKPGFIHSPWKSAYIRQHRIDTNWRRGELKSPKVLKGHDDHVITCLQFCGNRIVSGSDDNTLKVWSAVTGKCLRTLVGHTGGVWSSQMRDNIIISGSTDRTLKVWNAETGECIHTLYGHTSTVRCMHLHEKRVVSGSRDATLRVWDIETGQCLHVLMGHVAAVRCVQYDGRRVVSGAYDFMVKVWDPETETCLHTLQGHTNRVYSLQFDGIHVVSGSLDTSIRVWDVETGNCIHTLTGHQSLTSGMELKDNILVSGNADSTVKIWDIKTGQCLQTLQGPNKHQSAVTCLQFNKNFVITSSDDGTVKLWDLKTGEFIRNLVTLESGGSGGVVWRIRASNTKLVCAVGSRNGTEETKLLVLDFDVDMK
TEAD-YAP inh = TEAD-YAP interaction inhibition; HEK-TIYL cells, TEAD-Gal4/YAP UAS-luciferase luminescence; AID 1259422; inhibition, % at 9.12 µM; actives 1.4% (n = 640,000); in the data active means inhibition above about 32%;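 further: 0% = median of test compound wells and 100% = reference inhibitor wells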
GPR151 activ = activates the human receptor GPR151; AID 1508602; actives 1% (n = 650,000); activation, % at 11.2 µM; PathHunter beta-arrestin GPR151 cells, luminescence; in the data active means activation above about 4.9%;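 further: 0% = median of compound wells and 100% = cells with positive control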
* = called active by the depositor; . = not tested or not shown.

SMILES	MITF inh	FBW7 act	TEAD-YAP inh	GPR151 activ
Oc1c(C(Nc2nccs2)c2cccnc2)ccc2cccnc12 (configuration not stated)	89*	0	67*	1
CC(=O)Nc1cc(C(=O)NCc2ccccn2)ccc1Nc1cccc(Cl)c1	2	-1	-1	1
COc1ccc(CCNc2c(C)c(C)nc3ncnn23)cc1	-2	0	60*	1
Oc1c(C(c2ccccc2)N2CCOCC2)ccc2cccnc12 (configuration not stated)	12	-1	87*	0
Cc1ccc(S(=O)(=O)Nc2ccccc2C(=O)Nc2nc3ccc(Br)cc3s2)cc1	-16	0	55*	1
CCC(=O)Nc1ccc2oc(-c3ccccc3F)nc2c1	7	0	39*	-2
O=C1N(c2ccccc2)C[C@@H]2C[C@@H](c3cc4ccccc4o3)N3CCC[C@@]123	1	0	65*	-1
O=C(CCl)N(Cc1ccccc1)C1CCS(=O)(=O)C1 (configuration not stated)	3	0	56*	0
O=C(Nc1nccs1)c1ccc(OCc2ccc3ccccc3n2)cc1	-4	5.6*	-21	0
CCOC(=O)C1CCN(c2c(Nc3cccc(SC)c3)c(=O)c2=O)CC1	1	0	55*	0
CN1CCC2(CC1)OCc1cc(-c3cccc(O)c3)ccc1O2	-24	0	-2	0
CCn1c(=O)c(-c2ccccc2)c(O)c2ccccc21	7	0	0	-2
Cc1ccc(S(=O)(=O)Nc2ccccc2C(=O)Nc2ccc(C(=O)O)cc2)cc1	-4	0	-10	1
Clc1ccc(Cl)c(OCCCCN2CCNCC2)c1	5	0	3	0
COc1ccc2nc(NC(=O)CN3CCN(Cc4ccccc4)CC3)sc2c1	11	0	-9	1
Cc1ccccc1Nc1sc(C(=O)c2ccc(Cl)cc2)c(N)c1C(=O)NCc1ccc(Cl)cc1	4	0	-2	1
O=C(c1ccc2c3c(cccc13)CC2)N1CCN(c2ccc([N+](=O)[O-])cc2)CC1	-8	0	-8	-1
O=C(Nc1ccncc1)c1ccc(N2CC3CC(C2)c2cccc(=O)n2C3)c(NC(=O)c2ccc(F)cc2)c1 (configuration not stated)	1	0	8	2
CCC(=O)NC(c1ccc(OC)c(OC)c1)c1ccc2cccnc2c1O (configuration not stated)	59*	-2	87*	-1
COc1ccccc1NC(CC(=O)c1ccccc1)C(=O)O (configuration not stated)	-7	0	54*	0
CCC(=O)N1CCN(c2ccc(Cl)cc2NC(=O)COc2ccc([N+](=O)[O-])cc2)CC1	14	0	-2	-2
Cc1[nH]c2ccc(-c3nnc(SCC(=O)NCc4ccco4)n3-c3ccccc3)cc2c1C	-14	0	-1	0
COc1ccccc1OCC(=O)NCC1CCCN(C(=O)CN2CCCC2=O)C1 (configuration not stated)	4	0	-8	0
CCOC(=O)N1CC=C2C(C#N)=C(N)C(C#N)(C#N)C(c3ccc(F)cc3)C2C1 (configuration not stated)	21	1	12	2
COc1ccc(OCC(=O)Nc2cc([N+](=O)[O-])ccc2O)cc1	-1	0	90*	-7
SMILES	MITF inh	FBW7 act	TEAD-YAP inh	GPR151 activ
CSc1cnn(-c2ccccc2)c(=O)c1SC	7	1.9*	5	1
O=c1c(Oc2ccc(Cl)cc2)coc2cc(O)ccc12	12	0	-4	2
COc1ccc(S(=O)(=O)Oc2ccc(/C=C3\SC(N)=NC3=O)cc2)cc1	7	0	-2	0
CC(=O)c1cccc(NS(=O)(=O)c2ccc(NC(=O)c3ccccc3Cl)cc2)c1	4	0	39*	0
Cc1cc(OCC(=O)NNC(=O)CCc2ccccc2)ccc1Br	7	2.3*	6	-1
CCNC(=O)/C(C#N)=C/c1c(Oc2ccccc2C)nc2ccccn2c1=O	5	0	34*	-6
O=C1Nc2ccccc2/C1=C/c1nc2ccccc2c(=O)n1-c1cccc([N+](=O)[O-])c1	9	0	17	1
COc1cccc(-n2c(SCC(=O)NC(C)(C)C)nnc2-c2ccco2)c1	4	0	3	0
O=[N+]([O-])c1ccc(/C=N/Nc2nc3ccccc3o2)cc1	-12	0	-24	1
O=C(Nc1noc2ncccc12)c1ccccc1Cl	-6	-1	94*	-4
O=C(Nc1ccccc1Cl)c1cc(S(=O)(=O)N2CCN(C3CCCCC3)CC2)ccc1F	2	0	-4	0
CCOC(=O)c1c(NC(=O)C(C)Sc2nnc(CNC(=O)c3ccc(OC)c(OC)c3)n2-c2ccc(F)cc2)sc2c1CCCC2 (configuration not stated)	-5	0	-2	1
Cc1cc(N2C(=O)C(O)=C(C(=O)c3ccco3)C2c2cccc(F)c2)no1 (configuration not stated)	-11	0	0	-1
O=C(Cn1nnc(-c2ccccc2)n1)N/N=C/c1cc(Cl)ccc1O	57*	0	-1	0
O=C(Cc1ccc2c(c1)OCCCO2)c1ccc(O)cc1O	3	0	61*	2
CN(C)/C=N/C1=C(C#N)C(c2ccc3c(c2)OCO3)c2ccc3ccccc3c2O1 (configuration not stated)	-7	0	45*	1
CCOc1ccc(C2Nc3ccccc3C(=O)N2c2ccc(F)c(Cl)c2)cc1 (configuration not stated)	14	0	-46	-6
COCCOC(=O)C1=C(C)NC2=C(C(=O)CC(c3cccs3)C2)C1c1ccsc1 (configuration not stated)	-3	1	-7	1
C=CCN1C(=O)/C(=C\c2cc(Cl)c(O)c(Cl)c2)C(=O)NC1=S	6	0	1	0
COc1cc(/C=C/C(=O)Nc2ccc(S(=O)(=O)N3CCCCC3c3cccnc3)cc2)cc(OC)c1OC (configuration not stated)	14	0	56*	1
CSC1=C(C#N)C(c2ccccc2Cl)C(C(=O)Nc2ccccc2C)=C(C)N1 (configuration not stated)	15	2.0*	-4	0
COc1ccc(/C=C/C(=O)Nc2cc([N+](=O)[O-])ccc2F)cc1OC	8	0	3	0
CCN1C(=O)c2cccc3c(N4CCCC4)ccc(c23)C1=O	-8	2.1*	-5	-1
COc1ccccc1NC(=O)Cn1c(-c2nonc2N)nc2ccccc21	1	0	65*	0
Oc1ccc(Nc2nc(-c3ccc(O)c(O)c3)cs2)cc1	54*	0	-78	0
SMILES	MITF inh	FBW7 act	TEAD-YAP inh	GPR151 activ
COc1cccc(NC(=O)CSc2nnc(-c3ccncc3)n2-c2ccccc2C)c1	-23	0	14	0
O=C1CCCN1CCCNc1nc(N2CCOCC2)nc2c1ncn2-c1ccccc1	3	0	67*	4
CC(=O)N1/C(=C/c2ccncc2)C(=O)c2ccccc21	5	0	-1	-2
COc1cccc(CNc2cccc(F)c2)c1OC	15	0	2	-1
CC(=O)c1cccc(-c2nc(NCCCN3CCCC3=O)c3ncn(-c4ccsc4)c3n2)c1	-10	1	58*	1
COc1ccc(C(C[N+](=O)[O-])Sc2cccc3cccnc23)cc1 (configuration not stated)	16	-1	57*	-1
